# Measured values from PubChem BioAssay AID1159580 (chemical genetic matrix, 2015).
# Several values for one entry are separate records, joined by “and”; a condition that tells them apart may be missing. Equal values may be shown once. Screen size: about 5,500 compounds; about 2,000 (36%) were called active. About 18% were inconclusive and are not listed. The list shows a part of the results. A number with no mark means an inactive call. No stated cut-off is given here; in the data, active means normalized growth mostly below about 0.91 (no sharp cut-off); inconclusive means no clear call, values can overlap the other calls; inactive means mostly above about 0.92.
# Assay: chemical genetic growth profiling, strain panel (AID 1159580);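 further: tested at 20 µM; growth read once vehicle control cultures reached saturation at 30 °C; 1 = growth at the plate median or of vehicle wells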
# Conditions: growth OD
# [1] = S. cerevisiae deletion strains, locus YAL040C, strain CLN3, stronger effect = lower value
# [2] = S. cerevisiae deletion strains, locus YDR150W, strain NUM1, stronger effect = lower value
# [3] = S. cerevisiae deletion strains, locus YDR363W, strain ESC2, stronger effect = lower value
# [4] = S. cerevisiae deletion strains, locus YER002W, strain NOP16, stronger effect = lower value
# [5] = S. cerevisiae deletion strains, locus YGR229C, strain SMI1, stronger effect = lower value
# [6] = S. cerevisiae deletion strains, locus YNL153C, strain GIM3, stronger effect = lower value
# [7] = S. cerevisiae deletion strains, locus YNL175C, strain NOP13, stronger effect = lower value
# [8] = S. cerevisiae deletion strains, locus YNL197C, strain WHI3, stronger effect = lower value
# [9] = S. cerevisiae deletion strains, locus YNL224C, strain SQS1, stronger effect = lower value
# [10] = S. cerevisiae deletion strains, locus YNL322C, strain KRE1, stronger effect = lower value
# [11] = S. cerevisiae deletion strains, locus YOR083W, strain WHI5 (second series), stronger effect = lower value
# [12] = S. cerevisiae deletion strains, locus YPL055C, strain LGE1, stronger effect = lower value
# [13] = S. cerevisiae deletion strains, locus YAL013W, strain DEP1, stronger effect = lower value
# [14] = S. cerevisiae deletion strains, locus YMR307W, strain GAS1, stronger effect = lower value
smiles,measurement,setting,value
NC(=NCc1ccccc1)NC(=O)c1nc(Cl)c(N)nc1N,normalized growth,[1],1
same,normalized growth,[2],1.02
same,normalized growth,[3],0.994
same,normalized growth,[4],1.01
same,normalized growth,[5],0.999
same,normalized growth,[6],0.993
same,normalized growth,[7],1.01
same,normalized growth,[8],0.996
same,normalized growth,[9],1.02
same,normalized growth,[10],1.01
same,normalized growth,[11],0.965
same,normalized growth,[12],1.01
NC(N)=NC(=O)c1nc(Cl)c(N2CCCCCC2)nc1N,normalized growth,[13],1.01 and 0.962
same,normalized growth,[1],1.09
same,normalized growth,"S. cerevisiae deletion strains, locus YBR021W, strain FUR4, stronger effect = lower value",1.02
same,normalized growth,"S. cerevisiae deletion strains, locus YBR229C, strain ROT2, stronger effect = lower value",1.01
same,normalized growth,"S. cerevisiae deletion strains, locus YCL029C, strain bik1, stronger effect = lower value",1.01
same,normalized growth,"S. cerevisiae deletion strains, locus YDL035C, strain GPR1, stronger effect = lower value",1
same,normalized growth,"S. cerevisiae deletion strains, locus YDL074C, strain BRE1, stronger effect = lower value",0.989
same,normalized growth,"S. cerevisiae deletion strains, locus YDL101C, strain DUN1, stronger effect = lower value",1.02
same,normalized growth,"S. cerevisiae deletion strains, locus YDL134C, strain PPH21, stronger effect = lower value",1.01
same,normalized growth,"S. cerevisiae deletion strains, locus YDL185W, strain tfp1, stronger effect = lower value",1.02
same,normalized growth,"S. cerevisiae deletion strains, locus YDL192W, strain arf1, stronger effect = lower value",1.01
same,normalized growth,"S. cerevisiae deletion strains, locus YDR101C, strain arx1, stronger effect = lower value",1
same,normalized growth,[2],1.01
same,normalized growth,"S. cerevisiae deletion strains, locus YDR162C, strain NBP2, stronger effect = lower value",1.03
same,normalized growth,"S. cerevisiae deletion strains, locus YDR318W, strain mcm21, stronger effect = lower value",1.01
same,normalized growth,[3],0.986
same,normalized growth,"S. cerevisiae deletion strains, locus YDR388W, stronger effect = lower value",1.01
same,normalized growth,"S. cerevisiae deletion strains, locus YDR502C, strain sam2, stronger effect = lower value",1.01
same,normalized growth,"S. cerevisiae deletion strains, locus YEL061C, strain CIN8, stronger effect = lower value",1.01
same,normalized growth,[4],1.02
same,normalized growth,"S. cerevisiae deletion strains, locus YER110C, stronger effect = lower value",1
same,normalized growth,"S. cerevisiae deletion strains, locus YER155C, strain BEM2, stronger effect = lower value",1.01
same,normalized growth,"S. cerevisiae deletion strains, locus YER167W, strain BCK2, stronger effect = lower value",1
same,normalized growth,"S. cerevisiae deletion strains, locus YGL078C, strain dbp3, stronger effect = lower value",1.02
same,normalized growth,"S. cerevisiae deletion strains, locus YGL086W, strain mad1, stronger effect = lower value",0.998
same,normalized growth,"S. cerevisiae deletion strains, locus YGL248W, strain PDE1, stronger effect = lower value",1.01
same,normalized growth,"S. cerevisiae deletion strains, locus YGR078C, strain PAC10, stronger effect = lower value",0.991
same,normalized growth,"S. cerevisiae deletion strains, locus YGR135W, strain pre9, stronger effect = lower value",0.995
same,normalized growth,[5],1.01 and 0.996
same,normalized growth,"S. cerevisiae deletion strains, locus YGR252W, strain gcn5, stronger effect = lower value",0.853
same,normalized growth,"S. cerevisiae deletion strains, locus YHR030C, strain SLT2, stronger effect = lower value",1.01 and 1.06
same,normalized growth,"S. cerevisiae deletion strains, locus YHR079C, strain IRE1 (second series), stronger effect = lower value",1.02
same,normalized growth,"S. cerevisiae deletion strains, locus YHR079C, strain IRE1, stronger effect = lower value",1.06
same,normalized growth,"S. cerevisiae deletion strains, locus YHR094C, strain hxt1, stronger effect = lower value",1.01
same,normalized growth,"S. cerevisiae deletion strains, locus YHR129C, strain ARP1, stronger effect = lower value",1
same,normalized growth,"S. cerevisiae deletion strains, locus YHR200W, strain rpn10, stronger effect = lower value",1.02
same,normalized growth,"S. cerevisiae deletion strains, locus YIL066C, strain RNR3, stronger effect = lower value",1.02
same,normalized growth,"S. cerevisiae deletion strains, locus YIL073C, strain SPO22, stronger effect = lower value",1.08
same,normalized growth,"S. cerevisiae deletion strains, locus YIL125W, strain kgd1, stronger effect = lower value",1.01
same,normalized growth,"S. cerevisiae deletion strains, locus YIR030C, strain dcg1, stronger effect = lower value",1.02
same,normalized growth,"S. cerevisiae deletion strains, locus YJL095W, strain BCK1, stronger effect = lower value",0.986 and 1.06
same,normalized growth,"S. cerevisiae deletion strains, locus YJL134W, strain LCB3, stronger effect = lower value",1.01
same,normalized growth,"S. cerevisiae deletion strains, locus YJL168C, strain set2, stronger effect = lower value",1.02
same,normalized growth,"S. cerevisiae deletion strains, locus YJL187C, strain SWE1 (second series), stronger effect = lower value",1.02
same,normalized growth,"S. cerevisiae deletion strains, locus YJR043C, strain POL32, stronger effect = lower value",0.982
same,normalized growth,"S. cerevisiae deletion strains, locus YJR066W, strain TOR1, stronger effect = lower value",1.02
same,normalized growth,"S. cerevisiae deletion strains, locus YJR075W, strain HOC1, stronger effect = lower value",0.988
same,normalized growth,"S. cerevisiae deletion strains, locus YKL009W, strain mrt4, stronger effect = lower value",0.999
same,normalized growth,"S. cerevisiae deletion strains, locus YKL068W, stronger effect = lower value",1.01
same,normalized growth,"S. cerevisiae deletion strains, locus YKL085W, strain MDH1 (second series), stronger effect = lower value",1.01
same,normalized growth,"S. cerevisiae deletion strains, locus YKL085W, strain MDH1, stronger effect = lower value",1.01
same,normalized growth,"S. cerevisiae deletion strains, locus YKL190W, strain CNB1, stronger effect = lower value",1.01
same,normalized growth,"S. cerevisiae deletion strains, locus YKR001C, strain vps1, stronger effect = lower value",1.02
same,normalized growth,"S. cerevisiae deletion strains, locus YLR039C, strain RIC1, stronger effect = lower value",1.14
same,normalized growth,"S. cerevisiae deletion strains, locus YLR058C, strain SHM2, stronger effect = lower value",1.02
same,normalized growth,"S. cerevisiae deletion strains, locus YLR102C, strain apc9, stronger effect = lower value",1.01
same,normalized growth,"S. cerevisiae deletion strains, locus YLR113W, strain HOG1, stronger effect = lower value",0.973
same,normalized growth,"S. cerevisiae deletion strains, locus YLR262C, strain YPT6, stronger effect = lower value",1.16
same,normalized growth,"S. cerevisiae deletion strains, locus YLR268W, strain sec22, stronger effect = lower value",1.02
same,normalized growth,"S. cerevisiae deletion strains, locus YLR330W, strain CHS5, stronger effect = lower value",1.02
same,normalized growth,"S. cerevisiae deletion strains, locus YLR342W, strain FKS1 (second series), stronger effect = lower value",0.887
same,normalized growth,"S. cerevisiae deletion strains, locus YLR371W, strain rom2, stronger effect = lower value",1.03
same,normalized growth,"S. cerevisiae deletion strains, locus YLR418C, strain cdc73, stronger effect = lower value",0.91
same,normalized growth,"S. cerevisiae deletion strains, locus YML016C, strain PPZ1, stronger effect = lower value",1.01
same,normalized growth,"S. cerevisiae deletion strains, locus YML032C, strain rad52, stronger effect = lower value",1.01
same,normalized growth,"S. cerevisiae deletion strains, locus YML124C, strain tub3, stronger effect = lower value",1.01
same,normalized growth,"S. cerevisiae deletion strains, locus YMR078C, strain ctf18, stronger effect = lower value",1.01
same,normalized growth,"S. cerevisiae deletion strains, locus YMR223W, strain ubp8, stronger effect = lower value",0.999
same,normalized growth,"S. cerevisiae deletion strains, locus YMR263W, strain SAP30, stronger effect = lower value",1.01 and 0.995
same,normalized growth,[14],0.88
same,normalized growth,"S. cerevisiae deletion strains, locus YNL067W, strain RPL9B, stronger effect = lower value",1
same,normalized growth,"S. cerevisiae deletion strains, locus YNL128W, strain TEP1, stronger effect = lower value",1.02
same,normalized growth,[6],1.01 and 0.97
same,normalized growth,[7],1.03
same,normalized growth,"S. cerevisiae deletion strains, locus YNL183C, strain NPR1, stronger effect = lower value",1.02
same,normalized growth,[8],1.07
same,normalized growth,[9],1.01
same,normalized growth,"S. cerevisiae deletion strains, locus YNL233W, strain BNI4, stronger effect = lower value",1
same,normalized growth,"S. cerevisiae deletion strains, locus YNL250W, strain rad50, stronger effect = lower value",1.01
same,normalized growth,"S. cerevisiae deletion strains, locus YNL271C, strain bni1, stronger effect = lower value",1.02
same,normalized growth,"S. cerevisiae deletion strains, locus YNL298W, strain CLA4, stronger effect = lower value",1
same,normalized growth,"S. cerevisiae deletion strains, locus YNL307C, strain MCK1, stronger effect = lower value",0.989
same,normalized growth,[10],1.01
same,normalized growth,"S. cerevisiae deletion strains, locus YNR052C, strain pop2, stronger effect = lower value",1.02
same,normalized growth,"S. cerevisiae deletion strains, locus YOL006C, strain TOP1, stronger effect = lower value",0.995
same,normalized growth,"S. cerevisiae deletion strains, locus YOL012C, strain htz1",2.1 [resistant] (active)
same,normalized growth,"S. cerevisiae deletion strains, locus YOL147C, strain pex11, stronger effect = lower value",1
same,normalized growth,"S. cerevisiae deletion strains, locus YOR061W, strain CKA2, stronger effect = lower value",1.01
same,normalized growth,"S. cerevisiae deletion strains, locus YOR069W, strain VPS5, stronger effect = lower value",1.01
same,normalized growth,[11],0.979
same,normalized growth,"S. cerevisiae deletion strains, locus YOR136W, strain idh2, stronger effect = lower value",1.02
same,normalized growth,"S. cerevisiae deletion strains, locus YOR144C, strain elg1, stronger effect = lower value",1.01
same,normalized growth,"S. cerevisiae deletion strains, locus YOR184W, strain ser1, stronger effect = lower value",1.02
same,normalized growth,"S. cerevisiae deletion strains, locus YOR231W, strain MKK1, stronger effect = lower value",1.02
same,normalized growth,"S. cerevisiae deletion strains, locus YOR316C, strain cot1, stronger effect = lower value",1.01
same,normalized growth,[12],1.01 and 0.902
same,normalized growth,"S. cerevisiae deletion strains, locus YPL241C, strain CIN2, stronger effect = lower value",1.01
same,normalized growth,"S. cerevisiae deletion strains, locus YPL256C, strain CLN2, stronger effect = lower value",1.09
same,normalized growth,"S. cerevisiae deletion strains, locus YPR119W, strain clb2, stronger effect = lower value",1.01
same,normalized growth,"S. cerevisiae deletion strains, locus YPR141C, strain kar3, stronger effect = lower value",1.02
same,normalized growth,"S. cerevisiae deletion strains, locus YPR163C, strain tif3, stronger effect = lower value",1.02
same,normalized growth,"S. cerevisiae deletion strains, locus YPR167C, strain met16, stronger effect = lower value",1.01
same,normalized growth,"S. cerevisiae deletion strains, strain wtn01, stronger effect = lower value",1.01
same,normalized growth,"S. cerevisiae strains, strain wild type, stronger effect = lower value",1.01
NC(=Nc1ccccc1)NC(=O)c1nc(Cl)c(N)nc1N,normalized growth,[13],0.975
same,normalized growth,[1],0.997
same,normalized growth,"S. cerevisiae deletion strains, locus YCL061C, strain MRC1 (second series), stronger effect = lower value",1
same,normalized growth,[2],0.999
same,normalized growth,[3],0.973
same,normalized growth,[4],0.991
same,normalized growth,[5],1
same,normalized growth,[14],0.993
same,normalized growth,[6],0.986
same,normalized growth,[7],1.01
same,normalized growth,[8],1.01
same,normalized growth,[9],1
same,normalized growth,[10],0.992
same,normalized growth,[11],1
